# Test results as given in the antibiotic and cytotoxicity screens of Wong et al. (2023).
# The campaign covered roughly 39,000 compounds. About 1,500 (3.8%) were called active. The sample holds actives, similar compounds and a random draw of the others, so the mix is not that of the screen.
# Tested on: HSkMC (human skeletal muscle cells)
# Assay: cytotoxicity call (relative viability < 0.9)
# Conditions: 10 µM
row,SMILES,cytotoxicity call
1,O=C(C[C@H]1C=C[C@@H](NS(=O)(=O)c2ccc(F)cc2)[C@@H](CO)O1)N1CCC(Cc2ccccc2)CC1,inactive
2,C[C@H]1CCCCO[C@H](CN(C)Cc2ccc(C(F)(F)F)cc2)[C@@H](C)CN([C@@H](C)CO)C(=O)c2cc(N(C)C)ccc2O1,inactive
3,COc1ccc(NC(=O)Nc2cccc3c2O[C@@H](CN(C)S(=O)(=O)c2cn(C)cn2)[C@@H](C)CN([C@@H](C)CO)C3=O)cc1,inactive
4,C[C@@H]1CN([C@@H](C)CO)C(=O)c2cccc(NC(=O)Nc3ccc4c(c3)OCO4)c2O[C@H]1CN(C)S(C)(=O)=O,inactive
5,COc1ccc2c3c([nH]c2c1)[C@H](CO)N(CC1CCCCC1)C[C@]13CCN(CC1)C(=O)NC1CCCC1,active
6,COc1cccc(CNC(=O)C[C@H]2C=C[C@H](NC(=O)C3CCOCC3)[C@H](CO)O2)c1,inactive
7,C[C@@H]1CN([C@@H](C)CO)C(=O)c2cc(NS(=O)(=O)c3ccccc3)ccc2O[C@@H]1CN(C)Cc1ccc(Oc2ccccc2)cc1,inactive
8,C=C1c2cccc(O)c2C(=O)C2=C(O)[C@]3(O)C(O)=C(C(N)=O)C(=O)[C@@H](N(C)C)[C@@H]3[C@@H](O)[C@H]12,inactive
9,C[C@@H]1CN([C@@H](C)CO)C(=O)c2cc(NC(=O)Nc3ccc(F)cc3)ccc2O[C@@H]1CN(C)Cc1ccc(C(F)(F)F)cc1,active
10,C[C@H](CO)N1C[C@H](C)[C@@H](CN(C)Cc2ccc(Oc3ccccc3)cc2)Oc2ccc(NC(=O)Nc3ccc(C(F)(F)F)cc3)cc2CC1=O,active
11,COc1ccc(NC(=O)Nc2ccc3c(c2)C(=O)N([C@@H](C)CO)C[C@H](C)[C@H](CN(C)Cc2ccc4c(c2)OCO4)OCCCC[C@@H](C)O3)cc1,inactive
12,CC(C)C#Cc1cnc2c(c1)C(=O)N([C@H](C)CO)C[C@H](C)[C@H](CN(C)S(=O)(=O)c1cn(C)cn1)O2,inactive
13,COc1ccccc1CNC(=O)C[C@@H]1C[C@H]2c3cc(NC(=O)c4ccc5c(c4)OCO5)ccc3O[C@H]2[C@@H](CO)O1,inactive
14,O=C(C[C@@H]1C[C@H]2c3cc(NC(=O)c4ccc5c(c4)OCO5)ccc3O[C@H]2[C@H](CO)O1)NCc1ccc(Oc2ccccc2)cc1,inactive
15,C[C@@H]1CN([C@H](C)CO)C(=O)c2cc(NC(=O)Nc3ccc(C(F)(F)F)cc3)ccc2O[C@@H]1CN(C)Cc1ccc(C(=O)Nc2ccccc2N)cc1,inactive
16,Nc1ccc(-n2cc(CCC(=O)NO)nn2)cc1,inactive
17,"C=C1CCC=C(C)CCC2C1CC2(C)C.O (single isomer, unassigned; (-)) [(-)E-CARYOPHYLLENE hydrate ]",inactive
18,C[C@@H]1CN([C@@H](C)CO)C(=O)c2cccc(NS(=O)(=O)c3ccc(Cl)cc3)c2O[C@@H]1CN(C)C(=O)Nc1ccc(C(F)(F)F)cc1,active
19,C[C@H](CO)N1C[C@H](C)[C@@H](CN(C)Cc2ccc(C(F)(F)F)cc2)Oc2ccc(NC(=O)C3CCCCC3)cc2CC1=O,inactive
20,C[C@H]1CN([C@@H](C)CO)C(=O)c2cccc(NC(=O)Nc3cccc4ccccc34)c2O[C@H]1CN(C)C(=O)Nc1ccc(C(F)(F)F)cc1,active
21,C[C@H]1CN([C@@H](C)CO)C(=O)Cc2cc(NC(=O)Nc3cc(Cl)cc(Cl)c3)ccc2O[C@H]1CN(C)S(=O)(=O)c1ccc(Oc2ccccc2)cc1,inactive

row,SMILES,cytotoxicity call
1,C[C@@H]1CN([C@@H](C)CO)S(=O)(=O)c2ccc(C#Cc3ccccc3)cc2O[C@H]1CN(C)C(=O)Cc1ccccn1,inactive
2,CCc1ccc(/C=C2\SC(=O)N(CCCCCCNC(=O)c3ccccc3Nc3ccc([N+](=O)[O-])c4nonc34)C2=O)cc1,active
3,COCC(=O)N1CC[C@]2(CC1)CN([C@H](CO)c1c2c2ccc(cc2n1C)OC)C(=O)Nc1ccccc1F,inactive
4,C[C@H]1CCCCO[C@H](CN(C)C(=O)Nc2ccc(F)cc2)[C@@H](C)CN([C@@H](C)CO)C(=O)c2cc(NC(=O)Nc3ccc(F)cc3)ccc2O1,inactive
5,C[C@@H]1CN([C@@H](C)CO)C(=O)Cc2cc(NC(=O)Cc3ccccc3)ccc2O[C@@H]1CN(C)Cc1ccc(Cl)c(Cl)c1,active
6,CCC(=O)Nc1ccc(C)c(C)c1,inactive
7,COc1ccc(S(=O)(=O)N(C)C[C@H]2Oc3ccc(NC(=O)Cn4cnnn4)cc3CC(=O)N([C@H](C)CO)C[C@@H]2C)cc1,inactive
8,Cc1noc(C)c1NC(=O)Nc1cccc2c1O[C@H](CN(C)Cc1ccc(C(F)(F)F)cc1)[C@H](C)CN([C@H](C)CO)C2=O,inactive
9,COc1ccc([Si](C)(C)[C@H]2[C@H](CC(=O)N(CCO)Cc3ccccc3)O[C@@]3(C(=O)N(C)c4c(Br)cc(C)cc43)[C@@H]2C)cc1,inactive
10,Cn1cnc(CCNC(=O)C[C@@H]2CC[C@@H]3[C@H](COC[C@@H](O)CN3C(=O)C3CC3)O2)c1,inactive
11,COc1cccc2c1C(=O)c1c(O)c3c(c(O)c1C2=O)C[C@@](O)(C(=O)CO)C[C@@H]3O[C@H]1C[C@H](N)[C@@H](O)[C@H](C)O1,inactive
12,C[C@H]1CN([C@@H](C)CO)C(=O)c2cccc(NC(=O)NC3CCCCC3)c2O[C@@H]1CN(C)Cc1ccc(-c2ccccc2)cc1,inactive
13,C[C@@H]1CN([C@H](C)CO)C(=O)c2cc(NC(=O)C3CCCCC3)ccc2O[C@@H](C)CCCCO[C@H]1CN(C)Cc1ccccc1,inactive
14,C[C@@H]1CN([C@@H](C)CO)C(=O)Cc2cc(NC(=O)Nc3ccccc3)ccc2O[C@H]1CN(C)Cc1ccc(-c2ccccc2)cc1,inactive
15,C[C@H]1CN([C@@H](C)CO)C(=O)c2cc(NC(=O)Nc3ccc(C(F)(F)F)cc3)ccc2O[C@H]1CN(C)Cc1ccc(Cl)c(Cl)c1,active
16,COc1ccc2c3c(n(c2c1)C)[C@H](CO)N(C[C@]13CN(C1)C(=O)CN1CCOCC1)C(=O)Nc1ccc(cc1)F,inactive
17,Cl.Clc1ccc2c(c1)CCc1cccnc1C2=C1CCNCC1,inactive
18,COc1ccc(NC(=O)Nc2ccc3c(c2)C(=O)N([C@H](C)CO)C[C@H](C)[C@H](CN(C)Cc2ccc(C(F)(F)F)cc2)O3)cc1,inactive
19,COC(=O)C(CCCN1C(=O)c2ccccc2C1=O)(NC(C)=O)c1nn[nH]n1 (stereo not drawn),inactive
20,O=C(C[C@H]1CC[C@@H]2[C@H](COC[C@H](O)CN2C(=O)c2ccccc2)O1)NCCCN1CCOCC1,inactive
21,C[C@H](CO)N1C[C@H](C)[C@H](CN(C)C(=O)Nc2cccc3ccccc23)Oc2c(NC(=O)NC3CCCCC3)cccc2C1=O,inactive

row,SMILES,cytotoxicity call
1,COc1ccc([Si](C)(C)[C@@H]2[C@@H](CCn3cc([C@H](O)c4ccccc4)nn3)O[C@]3(C(=O)N(c4ccccc4)c4ccccc43)[C@H]2C)cc1,inactive
2,C[C@@H]1CCCCO[C@@H](CN(C)Cc2ccc(C(=O)O)cc2)[C@@H](C)CN([C@@H](C)CO)C(=O)c2cc(NS(=O)(=O)c3cccs3)ccc2O1,inactive
3,C[C@@H]1CN([C@H](C)CO)C(=O)c2cc(NC(=O)NC3CCCCC3)ccc2O[C@@H]1CN(C)Cc1ccc(C(F)(F)F)cc1,inactive
4,C[C@@H]1CN([C@H](C)CO)S(=O)(=O)c2ccc(-c3cccnc3)cc2O[C@H]1CN(C)C(=O)NC1CCCC1,inactive
5,Cc1noc(C)c1S(=O)(=O)N(C)C[C@H]1Oc2ccc(NC(=O)NC3CCCCC3)cc2CC(=O)N([C@@H](C)CO)C[C@H]1C,inactive
6,C[C@@H]1CN([C@H](C)CO)C(=O)c2cc(NS(=O)(=O)c3ccc(Cl)cc3)ccc2O[C@@H](C)CCCCO[C@H]1CN(C)Cc1ccc(C(F)(F)F)cc1,active
7,CN1C(=O)CS(=O)(=O)[C@@H]1c1ccccc1,inactive
8,C[C@@H]1CCCCO[C@H](CN(C)S(=O)(=O)c2cccs2)[C@H](C)CN([C@@H](C)CO)C(=O)c2cc(NC(=O)c3ccccc3)ccc2O1,inactive
9,C[C@@H]1CN([C@H](C)CO)C(=O)Cc2cc(NC(=O)Nc3ccc(C(F)(F)F)cc3)ccc2O[C@@H]1CN(C)Cc1ccc(C(F)(F)F)cc1,active
10,CNCC1CCOCC1,inactive
11,COc1ccc(CN(C)C[C@@H]2OCCCC[C@H](C)Oc3ccc(NC(=O)Nc4ccc(F)cc4)cc3C(=O)N([C@H](C)CO)C[C@@H]2C)cc1,inactive
12,COc1ccc([Si](C)(C)[C@H]2[C@H](CC(=O)N3Cc4ccccc4C[C@H]3CO)O[C@@]3(C(=O)N(Cc4cccc(N5CCC5=O)c4)c4ccccc43)[C@@H]2C)cc1,inactive
13,C[C@H]1CN([C@@H](C)CO)C(=O)Cc2cc(NC(=O)Nc3ccc(C(F)(F)F)cc3)ccc2O[C@@H]1CN(C)Cc1ccc(Cl)c(Cl)c1,inactive
14,COc1ccccc1S(=O)(=O)N[C@H]1C=C[C@@H](CC(=O)N2CCN(C)CC2)O[C@H]1CO,inactive
15,C[C@@H]1CN([C@H](C)CO)C(=O)Cc2cc(NC(=O)Cc3cn(C)c4ccccc34)ccc2O[C@H]1CN(C)Cc1ccc(Cl)c(Cl)c1,active
16,O=C1NCCCc2occc21,inactive
17,C[C@@H]1CN([C@@H](C)CO)C(=O)c2cc(NC(=O)Cc3cn(C)c4ccccc34)ccc2O[C@H]1CN(C)Cc1ccc(-c2ccccc2)cc1,inactive
18,C[C@H]1CCCCO[C@@H](CN(C)Cc2ccc(C(F)(F)F)cc2)[C@@H](C)CN([C@@H](C)CO)C(=O)c2cc(NC(=O)Nc3ccc(C(F)(F)F)cc3)ccc2O1,active
19,C[C@@H]1CN([C@@H](C)CO)C(=O)c2cccc(NS(=O)(=O)c3cn(C)cn3)c2O[C@@H]1CN(C)S(=O)(=O)c1ccccc1,inactive
20,CCC1(O)C(=O)OCc2c1cc1n(c2=O)Cc2cc3cc(O)ccc3nc2-1 (stereo not drawn),inactive
21,C[C@H]1CCCCO[C@@H](CN(C)CC2CCCCC2)[C@@H](C)CN([C@@H](C)CO)C(=O)c2cc(NC(=O)Nc3ccc(F)cc3)ccc2O1,inactive
